The values below come from PubChem BioAssay (EPA / NIEHS).

Each structure is given as a SMILES string. Where “and” joins values, the source holds several entries; their conditions need not be identical. Identical values can stand only once. Records with an inconclusive call do not appear. Calls of active or inactive are those of the source. Rule for the calls: active = hit-call score of the fitted dose curve at least 0.9, where 1 is the maximum; inconclusive = response in the unintended direction; inactive = score below 0.9.

The nature of the experiment: CCTE_Shafer_MEA_dev_AB: CCTE's Alamar Blue Assay for Cytotoxicity in the Neural Network Formation Assay, Shafer Lab (AID 2284083).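 Note: twelve days of exposure from plating with re-dosing on DIV 5 and 9.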 The method, then:
CCTE_Shafer_MEA_dev assay is conducted using Axion Biosystems 48 well microelectrode array (MEA) plates and Maestro recording system. Each well of the MEA plate contains a grid of 16 microelectrodes embedded in the culture surface. Electrically active cells, such as neurons, can be cultured over the electrodes, and electrical activity in these cells can be recorded extracellularly. The spontaneous firing of neurons is captured from each electrode on a microsecond timescale providing both temporally and spatially precise data. […] The CCTE_Shafer_MEA_dev assay uses primary cultures of rat cortical neurons. Recordings are made on days post-plating 5, 7, 9 and 12. As these cultures mature over time, neural networks develop functional activity and form cohesive networks in which electrical activity can be highly coordinated. CCTE_Shafer_MEA_dev_AB is 1 of 19 assay components of the CCTE_Shafer_MEA_dev assay. It measures the resazurin reduction using fluorescence.Data from the assay component CCTE_Shafer_MEA_dev_AB was analyzed into 1 assay endpoint. This assay endpoint, CCTE_Shafer_MEA_dev_AB, was analyzed in the positive analysis fitting direction relative to DMSO as the negative control and baseline of activity. Using a type of viability reporter, loss-of-signal activity can be used to understand cell viability.
On the day prior to culture, each well was coated thoroughly with 150 uL of 0.05% polyethyleneimine (PEI, Sigma Cat P3143) in 50 mM HEPES (Sigma Cat H7523) at a pH of 8. The plate was incubated at 37C for one hour. PEI was rinsed out with 500 uL of sterile water three times. Plates were stored at 4C until the day of culture. This culture was plated at a seeding density of 1.5 x 10^5 cells/well on a 48-well MEA plate, prepared as described above. Cells were administered via a 25 uL media/laminin ([…]; Sigma Cat L2020-1MG) drop directly onto the microelectrode array, as adding the cells with the laminin results in better attachment than pre-coating with laminin. After 2 hours, an additional 475 uL of cortical media was added and the cells returned to the incubator. Exposure starts at day 0 of plating and is continued over twelve days of network development until the experiment is terminated. Cells are fed with fresh medium on DIV 5 and 9, following the recordings on those days. The entire volume of media in the well is exchanged and any vehicle or compound treatment is renewed. Complete details are found in OP-NHEERL/ISTD/SBB/TJS/2015-03-r0 (available on request, email shafer.tim@epa.gov). Measurement of the electrical activity is non-invasive, and recordings can be made from the same plate over multiple different days of the culture. In cortical neurons, this allows for the measurement of extracellular action potentials over the period during which networks form in the MEA plate.
Background: The colour change of resazurin is a common sign of viable cells or microbes.
`C[C@@H]1C[C@H]2[C@@H]3CCC4=CC(=O)C=C[C@]4(C)[C@@]3(F)[C@@H](O)C[C@]2(C)[C@@]1(O)C(=O)CO`: the call was inactive.

In the case of `[Cl-].[Cl-].[NH2-].[NH2-].[Pt+4]`, the molecule was classed as inactive. The same measure, in the same setting: the same measure for `CN(C)CCC(c1ccc(Cl)cc1)c1ccccn1` (stereo not given): “inactive”.

As to `NC(N)=Nc1nc(CSCCC(N)=NS(N)(=O)=O)cs1`, the outcome was inactive.

The term AC50 denotes the concentration at which the activity in the assay is half-maximal. On to `COc1ccc2cc3[n+](cc2c1OC)CCc1cc2c(cc1-3)OCO2`, for which the half-maximal activity concentration (AC50) was 0.45 µM (active). On the same count and under the same terms, the same measure for `CN(C)C(=O)C(CCN1CCC(O)(c2ccc(Cl)cc2)CC1)(c1ccccc1)c1ccccc1`: 5.74 µM (active) and 5.44 µM (active) and 5.02 µM (active); for `CC[C@H](C)C(=O)O[C@H]1CCC=C2C=C[C@H](C)[C@H](CC[C@@H]3C[C@@H](O)CC(=O)O3)[C@H]21`: 687 nM (active) and 2.01 µM (active). Turning to `C[C@H](CS)C(=O)N1CCC[C@H]1C(=O)O`, the outcome was inactive. As to `Cc1c(O)cccc1C(=O)N[C@@H](CSc1ccccc1)[C@H](O)CN1C[C@H]2CCCC[C@H]2C[C@H]1C(=O)NC(C)(C)C`, the concentration at half-maximal activity (AC50) is 10.1 µM (active). The same measure, in the same setting: the value for `CNCCC(Oc1ccc(C(F)(F)F)cc1)c1ccccc1` (stereo not given) was 5 µM (active).
